What all share (set-up): scale not given: direction of the effect not stated beside the values
Experiment [1] has as its target Protein translocase subunit SecA (Escherichia coli (strain K12)) (UniProt P10408). Nature of the experiment: Assay to Identify E. coli SecA ATPase Inhibitors. Type of experiment: functional. To be noted: 30 µM.
Experiment [2] has as its target T1, Ubiquitin-activating enzyme e1, putative (Leishmania donovani (strain BPK282A1)) (UniProt E9BSI1).
T1 sequence (whole entry): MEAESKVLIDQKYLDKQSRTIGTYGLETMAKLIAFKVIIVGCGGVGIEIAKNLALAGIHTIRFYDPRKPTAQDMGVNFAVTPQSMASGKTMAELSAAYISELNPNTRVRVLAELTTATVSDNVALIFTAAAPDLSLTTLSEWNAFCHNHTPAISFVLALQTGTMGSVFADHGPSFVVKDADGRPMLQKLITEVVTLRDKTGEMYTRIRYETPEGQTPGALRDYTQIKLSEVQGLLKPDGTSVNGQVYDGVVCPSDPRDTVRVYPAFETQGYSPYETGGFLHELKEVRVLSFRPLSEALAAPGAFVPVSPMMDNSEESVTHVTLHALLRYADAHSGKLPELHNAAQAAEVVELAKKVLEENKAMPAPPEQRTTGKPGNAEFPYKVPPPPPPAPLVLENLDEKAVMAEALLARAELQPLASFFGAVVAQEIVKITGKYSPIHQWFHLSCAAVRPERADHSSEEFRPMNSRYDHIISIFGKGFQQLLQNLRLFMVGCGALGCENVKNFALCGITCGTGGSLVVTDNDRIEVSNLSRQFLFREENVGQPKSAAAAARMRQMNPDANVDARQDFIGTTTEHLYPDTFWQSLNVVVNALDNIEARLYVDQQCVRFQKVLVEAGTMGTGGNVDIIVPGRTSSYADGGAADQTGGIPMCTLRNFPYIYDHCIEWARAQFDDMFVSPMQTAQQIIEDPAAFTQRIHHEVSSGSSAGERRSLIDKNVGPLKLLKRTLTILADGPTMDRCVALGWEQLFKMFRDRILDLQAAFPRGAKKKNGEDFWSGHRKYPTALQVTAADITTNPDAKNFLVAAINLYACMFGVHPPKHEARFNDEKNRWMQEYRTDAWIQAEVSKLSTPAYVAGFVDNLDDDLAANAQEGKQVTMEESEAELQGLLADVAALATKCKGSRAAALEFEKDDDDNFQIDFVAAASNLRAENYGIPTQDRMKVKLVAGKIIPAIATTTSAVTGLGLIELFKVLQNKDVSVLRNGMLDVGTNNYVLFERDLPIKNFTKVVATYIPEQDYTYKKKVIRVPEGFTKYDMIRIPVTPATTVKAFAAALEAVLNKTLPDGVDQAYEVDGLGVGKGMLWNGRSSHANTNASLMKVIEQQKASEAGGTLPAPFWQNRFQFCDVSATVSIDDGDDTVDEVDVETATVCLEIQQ
Nature of the experiment: Leishmania donovani Ubiquitin Activating Enzyme (LdE1). To be noted: 30 µM. Type of experiment: functional.

In experiment [3] the target is AMP-activated protein kinase, AMPK (Homo sapiens) (UniProt P54646+O43741+P54619+Q9UGJ0+Q9Y478+Q13131+Q9UGI9). Nature of the experiment: AMP-dependent Kinase enzyme assay. An in vitro enzyme assay that detects ADP turnover that is directly proportional to AMPK activity. This uses naive AMPK that is activated during the assay with MK-8722. Type of experiment: functional. To be noted: 30 µM.

Experiment [4] concerns the target Sialic acid-binding Ig-like lectin 9 (Homo sapiens) (UniProt Q9Y336). The experiment is described as follows: Hs-Siglec9 ALPHAscreen SOP 20170721. To be noted: 10 µM.
The subject of the next experiment is Trypanosoma cruzi. Nature of the experiment: Trypanosoma cruzi phosphomannomutase and mannose-1-phosphate guanylyltransferase assay. Type of experiment: functional. To be noted: 10 µM.
The target in experiment [5] is T2, Arginase-2, mitochondrial (Homo sapiens) (UniProt P78540).
T2 sequence (whole entry): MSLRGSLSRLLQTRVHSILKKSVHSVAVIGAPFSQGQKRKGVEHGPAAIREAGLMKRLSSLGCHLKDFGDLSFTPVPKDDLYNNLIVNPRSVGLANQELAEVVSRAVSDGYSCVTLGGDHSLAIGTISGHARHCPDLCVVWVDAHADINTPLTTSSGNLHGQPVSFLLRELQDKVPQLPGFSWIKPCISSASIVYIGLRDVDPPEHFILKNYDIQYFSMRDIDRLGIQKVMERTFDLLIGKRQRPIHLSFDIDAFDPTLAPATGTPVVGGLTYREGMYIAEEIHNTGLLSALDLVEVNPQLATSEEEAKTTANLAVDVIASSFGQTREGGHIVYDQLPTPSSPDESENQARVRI
The experiment is described as follows: in vitro enzyme assay to detect the production of urea directly proportional to the activity of Arginase II. Note: in the data most compounds retested in dose-response had high values. Conditions: 33.3 µM. Type of experiment: functional.

Experiment [6] concerns the target T3, Proteasome subunit beta (Trypanosoma cruzi) (UniProt O96673).
T3 sequence (whole entry): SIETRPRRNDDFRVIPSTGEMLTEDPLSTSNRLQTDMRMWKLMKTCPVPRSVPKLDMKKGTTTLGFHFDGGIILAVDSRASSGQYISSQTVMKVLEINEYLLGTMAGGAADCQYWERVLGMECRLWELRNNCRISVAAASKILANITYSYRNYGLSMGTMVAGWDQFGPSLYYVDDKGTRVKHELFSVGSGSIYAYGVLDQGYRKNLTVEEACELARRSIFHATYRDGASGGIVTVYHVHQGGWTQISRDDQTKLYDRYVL
The experiment is described as follows: Trypanosoma cruzi proteasome chymotrypsin-like activity (TcProtChymo) assay. Note: in the data most compounds retested in dose-response had high values. Conditions: 9.37 µM. Type of experiment: functional.

The species named for the next experiment is Homo sapiens. Nature of the experiment: To identify inhibition of the IFN signalling (Jak-Stat) pathway via expression of an eGFP reporter gene under the control of an IFN-stimulated response element (ISRE) containing MxA promoter. Conditions: 30 µM. Type of experiment: functional.
The target of experiment [7] is T4, Tyrosyl-tRNA synthetase, putative (Trypanosoma cruzi (strain CL Brener)) (UniProt Q4DSP6).
T4 sequence (whole entry): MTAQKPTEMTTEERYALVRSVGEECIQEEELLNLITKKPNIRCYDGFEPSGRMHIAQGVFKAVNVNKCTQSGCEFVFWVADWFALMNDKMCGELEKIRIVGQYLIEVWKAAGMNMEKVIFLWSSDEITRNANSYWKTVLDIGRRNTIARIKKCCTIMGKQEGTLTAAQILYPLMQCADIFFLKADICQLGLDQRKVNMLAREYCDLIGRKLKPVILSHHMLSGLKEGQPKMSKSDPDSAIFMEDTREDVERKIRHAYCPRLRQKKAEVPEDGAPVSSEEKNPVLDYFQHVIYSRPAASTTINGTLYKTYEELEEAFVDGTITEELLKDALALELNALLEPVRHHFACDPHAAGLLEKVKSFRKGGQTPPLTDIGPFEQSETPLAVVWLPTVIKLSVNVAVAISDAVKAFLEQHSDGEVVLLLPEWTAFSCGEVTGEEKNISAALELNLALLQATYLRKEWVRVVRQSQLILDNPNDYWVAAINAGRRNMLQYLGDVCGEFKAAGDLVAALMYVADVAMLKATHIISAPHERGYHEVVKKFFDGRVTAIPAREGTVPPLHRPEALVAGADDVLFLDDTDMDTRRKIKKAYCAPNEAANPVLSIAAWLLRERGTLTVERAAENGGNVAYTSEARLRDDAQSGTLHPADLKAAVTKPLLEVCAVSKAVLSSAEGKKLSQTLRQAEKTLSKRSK
Nature of the experiment: Trypanosoma cruzi tyrosyl tRNA synthetase (TcYRS) _High Tyrosine SOP. Note: in the data most compounds retested in dose-response had high values. Type of experiment: functional. Conditions: 30 µM.

Experiment [8] has as its target T4, Tyrosyl-tRNA synthetase, putative (Trypanosoma cruzi (strain CL Brener)). Nature of the experiment: Trypanosoma cruzi tyrosyl tRNA synthetase (TcYRS) SOP. Type of experiment: functional. To be noted: 30 µM.
Experiment [9] concerns the target Chromo domain-containing protein 1 (Saccharomyces cerevisiae (strain ATCC 204508 / S288c) (Baker's yeast)) (UniProt P32657). The experiment is described as follows: ScCHD-1 Enzyme Inhibition Assay. Note: in the data most compounds retested in dose-response had high values. Type of experiment: functional. To be noted: 30 µM.

For some of these results: Results with a measured potency or affinity are listed apart.

The text below walks through data of ChEMBL document CHEMBL3988442, “University of Dundee, Small-Polar-MMV Screening Library” (2021).

Sequence of Chromo domain-containing protein 1 (Saccharomyces cerevisiae (strain ATCC 204508 / S288c) (Baker's yeast)) (P32657 whole entry, the tested form may be a part): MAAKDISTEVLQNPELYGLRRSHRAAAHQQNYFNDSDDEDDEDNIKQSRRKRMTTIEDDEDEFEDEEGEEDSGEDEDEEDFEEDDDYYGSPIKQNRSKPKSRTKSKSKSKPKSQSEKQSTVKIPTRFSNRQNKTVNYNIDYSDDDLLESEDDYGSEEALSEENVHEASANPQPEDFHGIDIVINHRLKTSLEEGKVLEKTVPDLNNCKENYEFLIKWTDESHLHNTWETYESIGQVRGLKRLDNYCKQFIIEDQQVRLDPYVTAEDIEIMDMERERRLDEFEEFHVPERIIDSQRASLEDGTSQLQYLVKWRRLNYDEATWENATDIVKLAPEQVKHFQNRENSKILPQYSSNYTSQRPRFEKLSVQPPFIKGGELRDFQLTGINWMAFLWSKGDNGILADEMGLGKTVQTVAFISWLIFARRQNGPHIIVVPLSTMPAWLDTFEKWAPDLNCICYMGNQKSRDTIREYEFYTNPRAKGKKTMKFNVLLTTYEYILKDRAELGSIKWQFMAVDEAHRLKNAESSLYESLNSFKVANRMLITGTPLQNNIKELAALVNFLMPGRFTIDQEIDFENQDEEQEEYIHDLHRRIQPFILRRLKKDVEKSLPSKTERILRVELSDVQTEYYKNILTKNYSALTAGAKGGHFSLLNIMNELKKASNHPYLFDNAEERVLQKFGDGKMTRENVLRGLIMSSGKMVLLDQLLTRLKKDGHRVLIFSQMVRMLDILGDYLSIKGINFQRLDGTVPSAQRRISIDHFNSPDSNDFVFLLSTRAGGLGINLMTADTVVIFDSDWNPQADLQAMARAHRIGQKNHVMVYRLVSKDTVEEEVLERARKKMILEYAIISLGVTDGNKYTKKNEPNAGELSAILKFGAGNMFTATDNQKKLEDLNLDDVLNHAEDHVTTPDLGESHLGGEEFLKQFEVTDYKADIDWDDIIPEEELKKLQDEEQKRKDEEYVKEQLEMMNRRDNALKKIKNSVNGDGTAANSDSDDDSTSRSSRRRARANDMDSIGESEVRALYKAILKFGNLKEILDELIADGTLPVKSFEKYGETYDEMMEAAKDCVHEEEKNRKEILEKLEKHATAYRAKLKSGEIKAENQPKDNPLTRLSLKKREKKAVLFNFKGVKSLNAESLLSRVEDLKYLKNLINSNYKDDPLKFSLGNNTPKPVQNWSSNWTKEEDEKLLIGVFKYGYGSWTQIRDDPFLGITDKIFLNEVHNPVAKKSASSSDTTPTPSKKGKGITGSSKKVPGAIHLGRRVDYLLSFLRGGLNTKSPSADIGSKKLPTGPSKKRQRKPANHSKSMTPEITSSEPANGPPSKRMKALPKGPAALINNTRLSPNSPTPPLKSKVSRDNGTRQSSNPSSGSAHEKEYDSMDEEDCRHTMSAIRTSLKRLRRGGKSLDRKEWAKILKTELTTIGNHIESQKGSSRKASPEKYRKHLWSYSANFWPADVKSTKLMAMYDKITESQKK
Sequence of Sialic acid-binding Ig-like lectin 9 (Homo sapiens) (Q9Y336 whole entry): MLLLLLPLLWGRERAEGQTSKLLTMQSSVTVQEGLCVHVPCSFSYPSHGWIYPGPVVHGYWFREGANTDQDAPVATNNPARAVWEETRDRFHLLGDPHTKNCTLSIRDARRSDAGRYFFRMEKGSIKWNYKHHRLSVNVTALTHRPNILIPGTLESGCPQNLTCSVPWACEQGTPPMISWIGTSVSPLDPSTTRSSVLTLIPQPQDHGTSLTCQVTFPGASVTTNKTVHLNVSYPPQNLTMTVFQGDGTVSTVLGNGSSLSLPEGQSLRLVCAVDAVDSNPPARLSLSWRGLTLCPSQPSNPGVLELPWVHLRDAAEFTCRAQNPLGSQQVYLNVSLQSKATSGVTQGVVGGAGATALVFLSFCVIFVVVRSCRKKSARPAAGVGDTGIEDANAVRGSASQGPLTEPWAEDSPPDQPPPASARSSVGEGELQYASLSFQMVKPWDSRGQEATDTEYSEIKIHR
Sequence of Protein translocase subunit SecA (Escherichia coli (strain K12)) (P10408 whole entry): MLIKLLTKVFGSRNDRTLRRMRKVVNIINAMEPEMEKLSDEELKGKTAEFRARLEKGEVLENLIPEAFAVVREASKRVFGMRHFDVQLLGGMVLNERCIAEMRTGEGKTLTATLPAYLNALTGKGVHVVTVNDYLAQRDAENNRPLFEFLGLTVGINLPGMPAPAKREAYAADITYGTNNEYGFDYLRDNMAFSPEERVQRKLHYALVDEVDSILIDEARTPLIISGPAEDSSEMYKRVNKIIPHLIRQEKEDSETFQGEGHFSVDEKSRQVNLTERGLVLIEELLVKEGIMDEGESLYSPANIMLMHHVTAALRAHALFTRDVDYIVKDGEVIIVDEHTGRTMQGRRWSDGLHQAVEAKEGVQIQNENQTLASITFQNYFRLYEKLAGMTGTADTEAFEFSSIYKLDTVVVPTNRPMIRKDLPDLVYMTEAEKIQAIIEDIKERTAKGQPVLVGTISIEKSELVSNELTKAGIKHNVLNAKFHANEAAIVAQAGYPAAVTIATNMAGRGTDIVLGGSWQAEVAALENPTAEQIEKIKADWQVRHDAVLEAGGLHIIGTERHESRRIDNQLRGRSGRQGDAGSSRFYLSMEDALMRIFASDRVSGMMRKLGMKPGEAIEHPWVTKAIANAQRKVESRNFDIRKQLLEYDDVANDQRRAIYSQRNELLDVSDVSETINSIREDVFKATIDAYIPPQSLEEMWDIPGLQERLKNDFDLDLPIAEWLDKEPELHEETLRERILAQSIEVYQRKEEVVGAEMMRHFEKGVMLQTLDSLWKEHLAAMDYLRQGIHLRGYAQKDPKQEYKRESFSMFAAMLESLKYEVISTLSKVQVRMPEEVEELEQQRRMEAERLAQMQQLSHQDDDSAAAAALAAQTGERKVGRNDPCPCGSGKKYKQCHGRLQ

With `CCn1nc(C)c2ccn(CC(=O)NC3CCCC3)c(=O)c21`, the Percent Effect was -4.42% in experiment [1]; 7.79% in experiment [2]; 58% in experiment [3]; 0.145% in experiment [4]; -4.63% with Trypanosoma cruzi; 0.645% in experiment [5]. The Percent Effect in [6] is 5.57%; in the experiment listed under Homo sapiens, 20.1%; in experiment [7] it was -1.06%; in [8], -6.41%; in [9] it was -2.48%.
For `Cc1nnsc1C(=O)N1CCC2(CC1)c1nc[nH]c1CCN2CC(C)C`, the Percent Effect in [1] was -4.82%; in [2] it was 5.33%; in [3] it was -0.152%; in [4] it was -8.33%; in the experiment with Trypanosoma cruzi, -1.46%; in [5], -2.08%. Also, the Percent Effect in experiment [6] is 12.4%; in the experiment filed under Homo sapiens, -1.57%; in [7] it was 1.64%; in experiment [8] it was 6.17%; in [9], -5.05%.
`Cc1ccn2cc(C(=O)N3CCCC3c3c(C)nn(C)c3C)nc2c1` (stereo not drawn): the Percent Effect in experiment [1] was -7.15%; in experiment [2] it was 8.86%; in experiment [3], 7.77%; in experiment [4], -1.49%; with Trypanosoma cruzi, -3.79%; in experiment [5], 1.5%. The Percent Effect was 9.09% in experiment [6]; 4.07% in the experiment listed under Homo sapiens; 5.21% in experiment [7]; 0% in experiment [8]; -3.05% in experiment [9].
Consider `CCCN(C(=O)c1ccccn1)c1nc2c(s1)CCc1c-2cnn1C`, for which the Percent Effect in experiment [1] is 3.44%; in [2], 60.8%; in experiment [3] it was -62.8%; in experiment [4], 3.48%; in the experiment with Trypanosoma cruzi, 0.988%; in experiment [5] it was 15.6%. Besides, the Percent Effect in [6] is 17.5%; in the experiment listed under Homo sapiens it was 32.7%; in experiment [7], -6.45%; in experiment [8] it was -6.49%; in experiment [9] it was -6.45%.
For `CN(C)C(=O)N[C@@H]1CN(Cc2ccc3c(c2)OCO3)[C@@H]2CCCO[C@@H]21`, the Percent Effect in experiment [1] is -4.35%; in experiment [2], 5.33%; in experiment [3], 4.23%; in experiment [4] it was 8.52%; in the experiment with Trypanosoma cruzi it was -0.386%; in experiment [5], -58.6%. Besides, the Percent Effect in [6] is 14.5%; in the experiment listed under Homo sapiens it was 1.11%; in experiment [7], 7.29%; in experiment [8] it was 17.5%; in [9] it was -5.44%.
As for `O=C(c1ccc[nH]1)N1CCC(c2nccn2Cc2ccncc2)CC1`, the Percent Effect in [1] was -3.39%; in experiment [2], 13.7%; in experiment [3] it was -1.71%; in [4], 5.74%; in the experiment with Trypanosoma cruzi it was 7.05%; in experiment [5], 14.1%. For the same molecule, the Percent Effect in [6] is 8.7%; in the experiment filed under Homo sapiens, 11.4%; in experiment [7] it was 5.38%; in experiment [8] it was 10%; in experiment [9], -6.61%.
Regarding `CN(C)CC1(O)CCN(S(=O)(=O)c2ccc(F)c(F)c2)C1` (stereo not drawn), the Percent Effect in experiment [1] was -6.44%; in [2], 23%; in experiment [3], -0.681%; in experiment [4] it was -1.29%; with Trypanosoma cruzi, 5.34%; in experiment [5], -3.48%. The Percent Effect was 20.9% in experiment [6]; 1.49% in the experiment listed under Homo sapiens; 3.23% in experiment [7]; 6.49% in experiment [8]; -21.7% in experiment [9].
Take `COc1ccc(COCC(O)CNC(=O)c2cnc(C)cn2)cc1` (stereo not drawn): the Percent Effect in experiment [1] was -3.92%; in [2], -8.86%; in [3] it was 0.227%; in [4], 0.611%; with Trypanosoma cruzi it was 0.308%; in experiment [5] it was -1.94%. The Percent Effect in experiment [6] is 10.1%; in the experiment filed under Homo sapiens, 7.75%; in [7], 4.17%; in experiment [8], 10.1%; in experiment [9] it was -25.8%.
